According to PubChem BioAssay:
Calls of active or inactive are those of the source.

Legend:
[1] = binders of probe aFSTL3 on microarray, primary screen, stem cell growth factor project, biochemical, small-molecule microarray, fluorescence 635/667 (AID 1064); conditions: higher = more signal;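 note: measures binding of the biotinylated anti-FSTL3 antibody to printed compounds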
[2] = binders from COS7 lysate, DM2A8 probe, primary screen, torsin A project, cell lysate, small-molecule microarray, fluorescence 635/667 (AID 1065); conditions: higher = more signal, COS7 lysate expressing mutant human TOR1A
[3] = binders of probe aFGF2 on microarray, primary screen, stem cell growth factor project, biochemical, small-molecule microarray, fluorescence 635/667 (AID 1067); conditions: higher = more signal;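 note: measures binding of biotinylated aFGF2 protein to printed compounds on slides; z-score merges feature fluorescence and signal-to-noise across triplicate slides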
[4] = binders of probe aFGF10 on microarray, primary screen, stem cell growth factor project, biochemical, small-molecule microarray, fluorescence 635/667 (AID 1071); conditions: higher = more signal;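 note: score merges 667 nm spot intensity and signal to noise from triplicate slides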
[5] = target: Neurogenic locus notch homolog protein 2 (Homo sapiens) (UniProt Q04721); experiment: Notch2 binders on small-molecule microarrays, primary screen, biochemical, small-molecule microarray, 635 nm fluorescence, stem cell growth factors (AID 1073); conditions: Notch2 binding, higher = more signal
[6] = target: Pro-neuregulin-1, membrane-bound isoform (Homo sapiens) (UniProt Q02297); experiment: NRG1 binders on small-molecule microarrays, primary screen, psychiatric disease protein project, biochemical, small-molecule microarray, fluorescence 635/667 (AID 1075); conditions: NRG1 binding, 635 nm fluorescence, higher = more signal;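 note: score combines 667 nm spot fluorescence with signal to noise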
[7] = tested on: Neuregulin-1 EGF-like domain; experiment: binders of neuregulin-1 EGF-like domain, primary screen, biochemical, small-molecule microarray, 635 nm fluorescence (AID 1081); conditions: small-molecule microarray binding, higher = more signal;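 note: binding of the protein to compounds printed on small-molecule microarray slides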
[8] = FRG1 promoter luciferase signal modulators, primary screen, FRG1 inhibition for FSHD, cell-based, C2C12 myotubes, firefly/Renilla luciferase, luminescence (AID 1084); conditions: higher = more signal, called active from +8 up or from −8 down
[9] = binders of probe aFST on microarray, primary screen, stem cell growth factor project, biochemical, small-molecule microarray, fluorescence 635/667 (AID 1086); conditions: higher = more signal;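 note: score merges 667 nm fluorescence with signal-to-noise of each printed compound spot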
[10] = binders of probe aHhip on microarray, primary screen, stem cell growth factor project, biochemical, small-molecule microarray, fluorescence 635/667 (AID 1087); conditions: higher = more signal;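 note: score merges spot fluorescence at 667nm with spot signal to noise ratio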
[11] = tested on: PRMT1 (protein arginine N-methyltransferase 1); experiment: PRMT1 binders on small-molecule microarrays, primary screen, biochemical, small-molecule microarray, 635 nm fluorescence (AID 1088); conditions: small-molecule microarray binding, higher = more signal;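 note: binding of Prmt1 protein to compounds spotted on small-molecule microarray slides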
[12] = yeast growth modulation, basal conditions, primary screen, YJM789 clinical isolate, OD600, 24 h (AID 1089);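 note: growth of clinical yeast isolate S. cerevisiae YJM 789 seeded 1000 cells per well; test concentration not given here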; conditions: S. cerevisiae YJM789 growth, higher = more signal, called active from +8 up or from −8 down
[13] = fission yeast growth modulation, primary screen, strain 972, OD600, 24 h, no modulator (AID 1090);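 note: basal condition with compound alone and no growth modifier present; test concentration not given here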; conditions: S. pombe 972 growth, higher = more signal, called active from +8 up or from −8 down
[14] = S. cerevisiae growth modulation with rapamycin, primary screen, strain BY4716, OD600, 96 h (AID 1091); conditions: higher = more signal, called active from +8 up or from −8 down; note: test concentration not given here
[15] = target: Torsin-1A-interacting protein 2 (Homo sapiens) (UniProt Q8NFQ8); experiment: LULL1 binders on small-molecule microarray, primary screen, cell lysate, human LULL1 lysate, 635/667 nm fluorescence (AID 1092); conditions: hLULL1 lysate binding, 635 nm fluorescence, higher = more signal;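 note: probe is lysate of COS7 cells overexpressing human LULL1; score merges per-feature 667 nm fluorescence with signal-to-noise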
[16] = E. coli growth modulation, two-sided OD650, primary screen, E. coli filamentation project, strain DRC41, 24 h (AID 1093); conditions: OD650, 24 h, higher = more signal, called active from +8 up or from −8 down;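 note: MC1000 strain lacking acrAB efflux and sulA so SOS filamentation is blocked; test concentration not given here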
[17] = small-molecule microarray binders of probe aLefty2, primary screen, biochemical, biotinylated probe, 635/667 nm fluorescence (AID 1094); conditions: higher = more signal;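 note: score merges spot fluorescence near 667 nm with spot signal-to-noise ratio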
[18] = tested on: Noggin (protein binding on small-molecule microarray); experiment: Noggin binders on small-molecule microarray, primary screen, biochemical, 635/667 nm fluorescence (AID 1095); conditions: 635 nm fluorescence, higher = more signal;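 note: score merges 667 nm feature fluorescence with signal to noise over triplicate slides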
[19] = target: Neurogenic locus notch homolog protein 3 (Homo sapiens) (UniProt Q9UM47); experiment: NOTCH3 binders on small-molecule microarray, primary screen, biochemical, 635/667 nm fluorescence (AID 1096); conditions: NOTCH3 binding, 635 nm fluorescence, higher = more signal
[20] = small-molecule microarray binders of probe aEGFR, primary screen, biochemical, biotinylated probe, 635/667 nm fluorescence (AID 1097); conditions: higher = more signal;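 note: probe is a biotinylated anti-EGFR antibody binding compounds printed on slides; score combines fluorescence near 667 nm and signal to noise of each spot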

Sequence of Torsin-1A-interacting protein 2 (Homo sapiens) (Q8NFQ8 whole entry, looked up): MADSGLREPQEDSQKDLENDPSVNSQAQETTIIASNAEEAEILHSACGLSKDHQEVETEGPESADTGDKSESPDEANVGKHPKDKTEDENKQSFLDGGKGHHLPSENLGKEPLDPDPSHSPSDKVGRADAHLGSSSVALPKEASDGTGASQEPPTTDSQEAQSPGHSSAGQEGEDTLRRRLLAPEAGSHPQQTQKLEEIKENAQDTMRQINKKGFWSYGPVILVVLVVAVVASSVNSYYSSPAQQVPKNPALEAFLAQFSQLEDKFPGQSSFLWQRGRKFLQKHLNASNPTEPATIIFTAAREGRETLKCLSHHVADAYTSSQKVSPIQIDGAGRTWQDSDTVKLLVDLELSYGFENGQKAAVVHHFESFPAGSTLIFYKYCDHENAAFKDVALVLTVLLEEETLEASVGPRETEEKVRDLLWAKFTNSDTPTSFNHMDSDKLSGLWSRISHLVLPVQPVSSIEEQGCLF
Sequence of Neurogenic locus notch homolog protein 2 (Homo sapiens) (Q04721 whole entry, looked up, canonical isoform): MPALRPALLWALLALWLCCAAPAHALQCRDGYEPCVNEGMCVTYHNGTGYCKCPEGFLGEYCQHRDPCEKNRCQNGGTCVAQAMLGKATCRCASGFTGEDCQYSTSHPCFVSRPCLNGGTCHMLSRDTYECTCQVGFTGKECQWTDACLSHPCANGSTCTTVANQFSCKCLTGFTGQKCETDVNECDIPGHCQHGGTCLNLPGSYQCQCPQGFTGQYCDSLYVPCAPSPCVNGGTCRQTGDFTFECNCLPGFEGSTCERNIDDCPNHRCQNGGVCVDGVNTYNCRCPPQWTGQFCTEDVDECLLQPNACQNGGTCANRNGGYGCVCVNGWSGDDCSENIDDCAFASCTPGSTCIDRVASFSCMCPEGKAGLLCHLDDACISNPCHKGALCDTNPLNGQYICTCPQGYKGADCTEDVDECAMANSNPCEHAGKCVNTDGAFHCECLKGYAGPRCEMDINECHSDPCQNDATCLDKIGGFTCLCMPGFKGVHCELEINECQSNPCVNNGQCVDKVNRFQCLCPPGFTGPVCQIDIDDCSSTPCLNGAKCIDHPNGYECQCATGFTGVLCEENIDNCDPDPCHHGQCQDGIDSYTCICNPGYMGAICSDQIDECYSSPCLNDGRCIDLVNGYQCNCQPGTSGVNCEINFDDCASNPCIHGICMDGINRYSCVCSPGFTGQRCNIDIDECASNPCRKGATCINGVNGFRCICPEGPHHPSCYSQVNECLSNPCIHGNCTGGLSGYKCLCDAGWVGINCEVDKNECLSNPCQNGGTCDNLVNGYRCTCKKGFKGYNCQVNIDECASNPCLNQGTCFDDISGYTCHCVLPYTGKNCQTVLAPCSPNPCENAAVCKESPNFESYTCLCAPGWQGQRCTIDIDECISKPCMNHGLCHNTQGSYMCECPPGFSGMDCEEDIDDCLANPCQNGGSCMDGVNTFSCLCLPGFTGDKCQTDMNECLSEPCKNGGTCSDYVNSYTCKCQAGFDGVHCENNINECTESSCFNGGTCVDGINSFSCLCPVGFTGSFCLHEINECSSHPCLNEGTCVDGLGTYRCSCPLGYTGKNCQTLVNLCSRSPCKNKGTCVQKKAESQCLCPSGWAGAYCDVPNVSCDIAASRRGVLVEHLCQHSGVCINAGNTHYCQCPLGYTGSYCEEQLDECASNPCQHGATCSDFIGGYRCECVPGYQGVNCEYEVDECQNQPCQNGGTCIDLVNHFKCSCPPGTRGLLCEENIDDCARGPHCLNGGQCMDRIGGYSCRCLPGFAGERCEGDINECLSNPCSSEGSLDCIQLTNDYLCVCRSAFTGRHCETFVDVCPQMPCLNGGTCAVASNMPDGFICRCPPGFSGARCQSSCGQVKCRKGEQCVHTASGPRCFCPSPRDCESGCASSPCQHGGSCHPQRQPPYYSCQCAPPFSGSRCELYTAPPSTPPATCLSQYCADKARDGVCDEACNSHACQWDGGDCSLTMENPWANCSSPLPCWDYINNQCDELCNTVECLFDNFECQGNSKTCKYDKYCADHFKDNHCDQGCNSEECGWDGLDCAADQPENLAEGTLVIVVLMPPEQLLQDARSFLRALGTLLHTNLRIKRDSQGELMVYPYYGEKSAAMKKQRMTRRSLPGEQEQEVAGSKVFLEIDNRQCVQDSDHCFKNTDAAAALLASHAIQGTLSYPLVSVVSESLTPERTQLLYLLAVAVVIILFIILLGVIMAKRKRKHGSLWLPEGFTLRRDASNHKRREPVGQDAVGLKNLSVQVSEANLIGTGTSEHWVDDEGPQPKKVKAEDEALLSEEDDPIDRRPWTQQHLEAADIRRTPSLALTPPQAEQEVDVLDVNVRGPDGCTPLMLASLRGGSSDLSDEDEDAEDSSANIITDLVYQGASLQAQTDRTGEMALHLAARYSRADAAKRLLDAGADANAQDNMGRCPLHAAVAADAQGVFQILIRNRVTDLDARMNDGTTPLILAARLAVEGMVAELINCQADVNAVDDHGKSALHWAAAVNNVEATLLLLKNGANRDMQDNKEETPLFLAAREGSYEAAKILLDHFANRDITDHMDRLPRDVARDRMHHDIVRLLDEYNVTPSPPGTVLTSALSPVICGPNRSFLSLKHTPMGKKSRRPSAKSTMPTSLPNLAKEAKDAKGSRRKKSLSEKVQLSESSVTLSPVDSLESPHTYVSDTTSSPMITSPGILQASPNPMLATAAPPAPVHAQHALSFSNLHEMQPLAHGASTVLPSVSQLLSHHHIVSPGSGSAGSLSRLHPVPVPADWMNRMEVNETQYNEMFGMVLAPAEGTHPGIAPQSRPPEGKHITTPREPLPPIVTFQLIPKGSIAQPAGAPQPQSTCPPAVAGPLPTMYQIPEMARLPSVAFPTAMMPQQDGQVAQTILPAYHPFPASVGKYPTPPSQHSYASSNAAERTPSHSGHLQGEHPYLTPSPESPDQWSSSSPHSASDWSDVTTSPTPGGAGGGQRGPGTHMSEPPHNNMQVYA
Sequence of Pro-neuregulin-1, membrane-bound isoform (Homo sapiens) (Q02297 whole entry, looked up, the tested form may be a part, canonical isoform): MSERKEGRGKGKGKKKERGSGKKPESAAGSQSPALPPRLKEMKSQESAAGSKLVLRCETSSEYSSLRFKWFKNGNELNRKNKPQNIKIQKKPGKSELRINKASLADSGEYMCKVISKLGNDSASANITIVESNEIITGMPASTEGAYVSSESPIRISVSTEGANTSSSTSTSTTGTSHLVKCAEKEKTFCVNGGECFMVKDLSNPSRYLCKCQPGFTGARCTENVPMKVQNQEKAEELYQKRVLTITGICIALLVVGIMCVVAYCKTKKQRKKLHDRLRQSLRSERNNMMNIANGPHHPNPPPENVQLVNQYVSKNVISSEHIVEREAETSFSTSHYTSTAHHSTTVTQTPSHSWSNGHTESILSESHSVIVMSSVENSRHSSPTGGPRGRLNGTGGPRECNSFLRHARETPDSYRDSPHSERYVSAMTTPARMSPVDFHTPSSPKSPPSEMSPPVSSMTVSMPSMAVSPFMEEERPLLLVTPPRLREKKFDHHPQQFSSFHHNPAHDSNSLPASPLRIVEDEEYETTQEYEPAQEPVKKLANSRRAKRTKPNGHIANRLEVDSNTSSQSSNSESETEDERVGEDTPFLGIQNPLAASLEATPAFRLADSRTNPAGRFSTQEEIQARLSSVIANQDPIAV

Compound	composite z-score [1]	composite z-score [2]	composite z-score [3]	composite z-score [4]	composite z-score [5]	composite z-score [6]	composite z-score [7]	z-score [8]	composite z-score [9]	composite z-score [10]	composite z-score [11]	z-score [12]	z-score [13]	z-score [14]	composite z-score [15]	z-score [16]	composite z-score [17]	composite z-score [18]	composite z-score [19]	composite z-score [20]
Cc1ccc(S[C@]2(C(=O)NC(C)C)CC(=O)N(Cc3ccccc3)[C@@H]2c2ccc(CO)cc2I)cc1	1.28	-0.37	-0.0303	0.176	-0.705	0.291	0.478	-0.259 (inactive)	-0.26	-0.226	1.46	-1.12 (inactive)	-1.15 (inactive)	0.739 (inactive)	2.11	0.301 (inactive)	-0.102	-1.44	-0.332	-0.0146
COc1ccc([Si](C)(C)[C@H]2[C@H](CC(=O)N3CCC[C@H]3CO)O[C@@]3(C(=O)N(Cc4cccc(N5CCCCC5=O)c4)c4ccccc43)[C@@H]2C)cc1	-0.381	0.519	-0.126	0.682	0.757	0.836	1.14	-3.74 (inactive)	0.0346	-0.0296	1.52	-0.439 (inactive)	0.294 (inactive)	-1.23 (inactive)	1.98	0.561 (inactive)	-0.174	1.23	1.09	-0.139
CN(C)CCCCCCNC(=O)[C@@H]1C[C@@H]2C(=O)N[C@@H](CCCC[N+](C)(C)C)C(=O)N2[C@@H]1c1cccc(OCCO)c1	0.516	0.869	-0.0707	-0.431	-0.558	-0.538	0.801	3.98 (inactive)	-0.516	-0.333	-0.357	-3.6 (inactive)	-1 (inactive)	-1.17 (inactive)	2.79	0.797 (inactive)	0.141	-0.349	0.363	-0.108
CCOC(=O)C1=C[C@@H](C(C)(C)C)N(S(=O)(=O)c2ccc(C)cc2)[C@H]1c1ccc(OC)cc1	-0.491	-0.103	0.0111	0.726	1.56	0.348	1.19	-3.35 (inactive)	0.525	-0.212	1.55	0.443 (inactive)	2.17 (inactive)	1.54 (inactive)	3.07	0.1 (inactive)	-0.0865	1.18	1.09	0.0301
COc1cc(Cc2cc3c(c(-c4ccccc4)n2)[Si](C(C)C)(C(C)C)OC3)cc(OC)c1OC	0.13	0.0203	-0.141	0.305	-0.374	-0.289	-0.683	-0.277 (inactive)	0.0647	0.0274	-0.313	0.208 (inactive)	-0.949 (inactive)	-0.573 (inactive)	-0.501	1.22 (inactive)	-0.0991	0.331	-0.108	-0.0864
CC(C)Cc1ccc(CN2CC[C@@H](NC(=O)c3ccccc3)C2)cc1	0.0315	0.481	-0.176	-0.102	-0.859	0.638	-0.368	-0.623 (inactive)	-0.174	-0.13	-0.174	-0.216 (inactive)	-21.2 (active)	0.237 (inactive)	-0.0003	-0.219 (inactive)	-0.167	0.666	-0.0255	-0.157
O=C1C2C=CC(C(O)C(c3ccccc3)c3ccccc3)N(Nc3ccccc3F)C2C(=O)N1c1ccccc1 (stereo not given)	-0.117	0.975	0.11	1.03	1.63	1.76	1.32	-0.243 (inactive)	1.5	-0.121	1.52	0.504 (inactive)	0.973 (inactive)	1.75 (inactive)	3.58	-1.06 (inactive)	0.0943	0.295	1.02	0.162
[N-]=[N+]=NCc1ccccc1C[C@@]1(C(N)=O)N=C(c2ccc(OCCCO)cc2)O[C@@H]1c1ccccc1N=[N+]=[N-]	-0.459	-0.0227	0.0131	1.15	1.43	1.38	1.07	-0.739 (inactive)	0.926	0.0722	1.28	-0.506 (inactive)	-0.292 (inactive)	-0.531 (inactive)	3.22	-0.331 (inactive)	0.137	0.0508	0.516	0.0766
[N-]=[N+]=Nc1ccccc1C[C@@]1(C(=O)NCC(O)CO)N=C(c2ccc(OCCCO)cc2)O[C@@H]1c1ccccc1N=[N+]=[N-] (stereo not given in full)	-0.175	0.045	0.285	0.311	0.194	1.62	0.848	-0.858 (inactive)	0.941	-0.134	0.9	-0.961 (inactive)	0.0801 (inactive)	0.23 (inactive)	3.37	0.616 (inactive)	0.285	0.0196	0.298	0.0001
